Bioassay records deposited in PubChem BioAssay by several laboratories.
The list is not random: actives were taken first. Their share in the collection is about 2%.
HGIII-sPLA2 inh: human group III sPLA2 inhibitors, primary screen, biochemical, QFRET, BODIPY PC-A2 liposome substrate. Group 3 secretory phospholipase A2 (Homo sapiens), Q9NZ20. QFRET BODIPY PC-A2 liposome hydrolysis, fluorescence. inhibition, % at 12.2 µM. 370,000 tested, 0.56% active. AID 743126, 2013;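 active means inhibition above mean plus 3 SD of compounds lying within the high and low control bounds, cut at about 19% in these data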
NALP1 yeast inh: NALP1 inflammasome inhibitors in reconstituted yeast, colorimetric, S. cerevisiae, triplicate retest; AID 2071, 2009; S. cerevisiae NALP1/ASC/caspase-1 growth, X-gal OD620, 72 h; inhibition, % at 10 µM; 280,000 tested, 0.61% active; in the data active means inhibition mostly above about 24%, no sharp cut-off; inactive means mostly below about 32%
APOBEC3A inh: APOBEC3A ssDNA deaminase inhibitors, primary screen, selectivity assay for APOBEC3G inhibitor project, biochemical, FAM/TAMRA oligo cleavage fluorescence | recombinant A3A, FAM/TAMRA ssDNA deamination fluorescence | 330,000 tested, 0.41% active | inhibition, % at 20 µM | DNA dC->dU-editing enzyme APOBEC-3A (Homo sapiens), P31941;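 active means at least 40% inhibition at 20 µM here, with at most 30% in a related deaminase screen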
Target sequence (P31941 whole entry, looked up): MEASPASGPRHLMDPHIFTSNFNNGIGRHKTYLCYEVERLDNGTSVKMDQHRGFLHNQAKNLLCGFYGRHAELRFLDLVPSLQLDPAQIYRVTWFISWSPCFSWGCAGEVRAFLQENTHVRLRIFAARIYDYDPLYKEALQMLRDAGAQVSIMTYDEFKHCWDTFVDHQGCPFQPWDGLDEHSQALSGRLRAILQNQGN
Fh CTSL1 inh: Fasciola hepatica cathepsin L1 inhibitors, primary screen, counter-screen for PFM18AAP inhibitor project, biochemical, QFRET, fluorogenic peptide substrate. recombinant F. hepatica cathepsin L1, Z-Leu-Arg-MCA fluorescence. inhibition, % at 5.96 µM. 300,000 tested, 0.49% active. AID 1906, 2009;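 active means inhibition above the mean of all tested compounds plus 3 SD, set per screening campaign, cut at about 17% in these data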
A3G deaminase: APOBEC3G DNA deaminase inhibitors, primary screen, biochemical, fluorescence, single-stranded DNA substrate, uHTS. 330,000 tested, 0.28% active. recombinant A3G, ssDNA deamination FAM/TAMRA fluorescence. AID 493012, 2011. inhibition, % at 20 µM;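 active means inhibition of at least 40% at 20 µM, with no more than 30% in the related APOBEC3A deaminase screen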
Target sequence (Q9HC16 whole entry, looked up): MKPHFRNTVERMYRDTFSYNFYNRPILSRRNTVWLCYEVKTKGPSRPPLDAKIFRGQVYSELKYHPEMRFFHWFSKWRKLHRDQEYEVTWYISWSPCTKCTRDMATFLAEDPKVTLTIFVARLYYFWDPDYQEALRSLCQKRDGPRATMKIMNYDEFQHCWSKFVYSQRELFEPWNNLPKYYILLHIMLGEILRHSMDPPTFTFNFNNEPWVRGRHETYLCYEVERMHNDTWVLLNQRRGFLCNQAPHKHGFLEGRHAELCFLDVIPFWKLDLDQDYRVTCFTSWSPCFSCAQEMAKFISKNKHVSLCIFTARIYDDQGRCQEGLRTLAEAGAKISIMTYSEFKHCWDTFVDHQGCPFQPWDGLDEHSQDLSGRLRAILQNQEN
sPLA2 confirm: human group III sPLA2 inhibitors, confirmation, biochemical, QFRET, triplicate; shares compounds with HGIII-sPLA2 inh; inhibition, % at 12.2 µM; recombinant hGIII-sPLA2, BODIPY PC-A2 QFRET fluorescence; 2,000 tested, 34% active;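 active means mean inhibition across triplicates above the hit cutoff set in the earlier primary screen, cut at about 19% in these data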
BODIPY interf: 535nm fluorescence optical interference, confirmation, artefact control for HGIII-sPLA2 inhibitor project, biochemical, QFRET; BODIPY FL product fluorescence interference; shares compounds with HGIII-sPLA2 inh; 2,000 tested, 8.5% active; AID 743282, 2014; inhibition, % at 12.2 µM;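 active means average inhibition above the solvent-only control mean plus 3 SD, cut at about 6% in these data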
BODIPY interf DR: 535nm fluorescence optical interference, dose response, artefact control for HGIII-sPLA2 inhibitor project, biochemical, QFRET; shares compounds with HGIII-sPLA2 inh; 240 tested, under 10 active; IC50, µM; AID 743455, 2014; BODIPY FL product fluorescence interference, cell-free;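 active means IC50 at or below 10 µM; inactive means IC50 above 10 µM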
Large screens that a line does not name were inactive (follow-up assays come after a bar, where shown).

CCC(=O)/C=C1\Sc2ccc(OC)cc2N1CCO	none
CCOCCCn1c(SC(C(=O)Nc2cc(C)ccc2C)c2ccccc2)nnc1-c1ccc(Cl)cc1 (centres undefined)	HGIII-sPLA2 inh 20 | sPLA2 confirm inactive | BODIPY interf inactive
COCc1cc(C)nc(N2CCN(c3ccccc3)CC2)c1C#N	none
O=C(OCCN1CCN(C2CN(Cc3cn(Cc4ccccc4Cl)nn3)S(=O)(=O)C2)CC1)c1cc2ccccc2o1 (centres undefined)	none (no result: NALP1 yeast inh, APOBEC3A inh, Fh CTSL1 inh, A3G deaminase)
CCn1c(COc2ccccc2C)nnc1SCC(=O)Nc1ccc2c(c1)OCCO2	none (no result: Fh CTSL1 inh)
O=C([C@@H]1C[C@H]1c1ccccc1)N1CC[C@H]2[C@H](CCCN2Cc2ccccc2)C1	none (no result: NALP1 yeast inh, APOBEC3A inh, Fh CTSL1 inh, A3G deaminase)
Cc1ccccc1NC(=O)c1c(C)cc(=O)oc1C	HGIII-sPLA2 inh 23 (no result: NALP1 yeast inh) | sPLA2 confirm inactive | BODIPY interf inactive
O=C(COc1ccc(F)cc1)Nc1cc(S(=O)(=O)N2CCCCC2)ccc1N1CCCCC1	none (no result: NALP1 yeast inh)
O=C(COC(=O)c1ccccn1)Nc1ncc(C(F)(F)F)cc1Cl	none
Cc1cc(C)nc(SC2CC(=O)N(c3ccc(C)c(C)c3)C2=O)n1 (centres undefined)	none
C=CCn1c(SCC(=O)Nc2ccccc2-c2ccccc2)nnc1-c1ccc(Cl)cc1	none (no result: NALP1 yeast inh, APOBEC3A inh, Fh CTSL1 inh, A3G deaminase)
COc1ccc(C)c(NC(=O)[C@@H]2CCCN2S(=O)(=O)c2cccc3cccnc23)c1	none (no result: NALP1 yeast inh, APOBEC3A inh, Fh CTSL1 inh, A3G deaminase)
Brc1csc(C=Nc2ccc3c(c2)OCCOCCOCCOCCO3)c1	none
Cc1ccc(NS(=O)(=O)c2ccc3c(c2)N(C)CCO3)cc1	none
CC(=O)Nc1sc(N/N=C\c2cccc(Cl)c2)nc1-c1cccs1	HGIII-sPLA2 inh 25.0 | sPLA2 confirm 35.4 | BODIPY interf 13.6
CC/C(=N/NC(=O)c1ccc(Br)cc1)c1ccc(OCCN2CCOCC2)cc1	HGIII-sPLA2 inh 21 | sPLA2 confirm inactive | BODIPY interf inactive
COc1ccccc1COCC(O)CNCCc1ccc(C(F)(F)F)cc1 (centres undefined)	none
CCCCCCCCCc1conc1C(=O)/C=C/c1ccco1	HGIII-sPLA2 inh 24 (no result: NALP1 yeast inh, APOBEC3A inh, Fh CTSL1 inh, A3G deaminase) | sPLA2 confirm inactive | BODIPY interf inactive
CCn1cc(C2C3=C(CC(C)(C)CC3=O)N(c3ccc(C)cc3)C3=C2C(=O)CC(C)(C)C3)c(C)n1	HGIII-sPLA2 inh 20 (no result: NALP1 yeast inh, APOBEC3A inh, Fh CTSL1 inh, A3G deaminase) | sPLA2 confirm inactive | BODIPY interf inactive
CC(=O)Nc1sc(N/N=C\c2ccc(O)cc2)nc1-c1cccs1	none
O=C(Cc1ccc(Cl)cc1)NCc1ccccc1Cl	none
C[C@@H]1CN([C@@H](C)CO)C(=O)CCCn2nncc2CO[C@@H]1CN(C)C(=O)Nc1ccccc1C(F)(F)F	HGIII-sPLA2 inh 21 (no result: NALP1 yeast inh, APOBEC3A inh, Fh CTSL1 inh, A3G deaminase) | sPLA2 confirm inactive | BODIPY interf inactive
COc1cc(CNCCN(C)C)c(Br)cc1OCC(=O)NCc1ccccc1	HGIII-sPLA2 inh 22.0 | sPLA2 confirm inactive | BODIPY interf inactive
Cc1ccccc1CSCC(=O)NNC(=S)NCC1CCCO1 (centres undefined)	HGIII-sPLA2 inh 23.9 (no result: Fh CTSL1 inh) | sPLA2 confirm inactive | BODIPY interf inactive
COC(=O)C1CN(Cc2ccc(C)cc2)CCS(=O)(=O)N1Cc1cn(Cc2ccc(OC)cc2)nn1 (centres undefined)	none (no result: NALP1 yeast inh, APOBEC3A inh, Fh CTSL1 inh, A3G deaminase)
O=C(O)c1cc(O)c2c(c1)[C@H]([C@H]1c3cc(C(=O)O)cc(O)c3C(=O)c3c(O[C@@H]4O[C@H](CO)[C@@H](O)[C@H](O)[C@H]4O)cccc31)c1cccc(OC3O[C@H](CO)[C@@H](O)[C@H](O)[C@H]3O)c1C2=O (some centres undefined)	HGIII-sPLA2 inh 27 (no result: NALP1 yeast inh) | sPLA2 confirm inactive | BODIPY interf inactive
COC(=O)c1cnn(-c2ccc(Cl)cc2)c1/C=N/NC(N)=S	HGIII-sPLA2 inh 24.5 | sPLA2 confirm inactive | BODIPY interf inactive
O=C(O)c1ccc(N=Nc2c(O)[nH]c3ccc(Br)cc23)cc1	none
O=C(NNC(=S)Nc1ccccc1Cl)c1ccccc1Cl	HGIII-sPLA2 inh 25.6 | sPLA2 confirm 34.6 | BODIPY interf inactive | BODIPY interf DR inactive
COc1cccc(-n2c(SCc3cc(=O)oc4cc(O)c(O)cc34)nc3ccccc3c2=O)c1	HGIII-sPLA2 inh 20 (no result: APOBEC3A inh, A3G deaminase) | sPLA2 confirm inactive | BODIPY interf inactive
Cc1ccc2c(c1)C1CS(=O)(=O)N(CCc3ccccc3)C(=O)N1C2 (centres undefined)	HGIII-sPLA2 inh 19.3 (no result: NALP1 yeast inh, APOBEC3A inh, Fh CTSL1 inh, A3G deaminase) | sPLA2 confirm inactive | BODIPY interf inactive
CC(C)CC(N)c1csc(Nc2ccc(C(=O)N(C)Cc3ccccc3)cn2)n1 (centres undefined)	HGIII-sPLA2 inh 21.4 (no result: NALP1 yeast inh, APOBEC3A inh, Fh CTSL1 inh, A3G deaminase) | sPLA2 confirm inactive | BODIPY interf inactive
COc1ccc2c(c1)[C@H]1[C@H](CO2)[C@H](c2ccccc2)[C@]2(C)C(=O)Nc3cc(F)ccc3C(=O)N12	none (no result: NALP1 yeast inh, Fh CTSL1 inh)
CCNC(=S)NNC(=O)c1c(Cl)c(C)nn1C	HGIII-sPLA2 inh 20.9 | sPLA2 confirm inactive | BODIPY interf inactive
N/C(=N\OC(=O)c1cccc(F)c1)c1cccc([N+](=O)[O-])c1	none
CCCC[C@H]1C2CC(OC(=O)Nc3ccc4c(c3)OCO4)C(C2)[C@H]2CCCCN21 (some centres undefined)	none (no result: NALP1 yeast inh, APOBEC3A inh, Fh CTSL1 inh, A3G deaminase)
Oc1ccc(Oc2ccccc2F)c2cccnc12	HGIII-sPLA2 inh 25 (no result: NALP1 yeast inh, APOBEC3A inh, Fh CTSL1 inh, A3G deaminase) | sPLA2 confirm 26 | BODIPY interf inactive
CCCOc1ccc2oc(=O)c3c(c2c1)CCCN3C(=O)CN1CCN(C(=O)c2ccco2)CC1	none (no result: HGIII-sPLA2 inh)
